# Measurements taken from PubChem BioAssay.
# Where “and” joins values, the source holds several entries; their conditions need not be identical. Equal values may be shown once. Results filed as inconclusive are left out. Calls of active or inactive are those of the source.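 Rule for the calls, unless noted: active = normalized viability below 100% at a tested concentration; inactive = the rest.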
# How the values were obtained:
# [1] = growth inhibition of DIPG glioma cells, dose response, cell-based, SU-DIPG-XVII, MIPE5.0, CellTiter-Glo, qHTS (AID 1347060; cut-off not given, nearly all actives have AC50 up to about 26 µM;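 note: cells exposed to compound for 48 hours before viability readout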); conditions: SU-DIPG-XVII viability, CellTiter-Glo ATP luminescence
# [2] = growth inhibition of DIPG glioma cells, dose response, cell-based, SU-DIPG-XIII, MIPE4.0, CellTiter-Glo, qHTS (AID 1347061; cut-off not given, nearly all actives have AC50 up to about 37 µM;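 note: cells exposed to compound for 48 hours before readout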); conditions: SU-DIPG-XIII viability, CellTiter-Glo ATP luminescence
# [3] = growth inhibition of DIPG glioma cells, dose response, cell-based, JHH-DIPG-1, MIPE4.0, CellTiter-Glo, qHTS (AID 1347062; cut-off not given, nearly all actives have AC50 up to about 27 µM;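 note: cells exposed to compound for two days before readout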); conditions: JHH-DIPG-1 viability, CellTiter-Glo ATP luminescence
# [4] = growth inhibition of DIPG glioma cells, dose response, cell-based, SU-DIPG-IV, MIPE4.0, CellTiter-Glo, qHTS (AID 1347063; cut-off not given, nearly all actives have AC50 up to about 30 µM;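 note: compound exposure lasted 48 hours before the viability readout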); conditions: SU-DIPG-IV viability, CellTiter-Glo ATP luminescence
# [5] = growth inhibition of DIPG glioma cells, dose response, cell-based, SU-DIPG-XIII, MIPE5.0, CellTiter-Glo, qHTS (AID 1347064; cut-off not given, nearly all actives have AC50 up to about 23 µM;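 note: cells exposed to compound for 48 hours before the viability read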); conditions: SU-DIPG-XIII viability, CellTiter-Glo ATP luminescence
# [6] = viability loss in pontine glioma line – cell-based, SU-DIPG-XXV, MIPE5.0, CellTiter-Glo, qHTS, dose response (AID 1347065; cut-off not given, nearly all actives have AC50 up to about 26 µM;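 note: cells exposed to compound for 48 hours before ATP readout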); conditions: CellTiter-Glo ATP luminescence
# [7] = SU-DIPG-VI glioma cell viability, MIPE4.0 library, CellTiter-Glo luminescence, qHTS (AID 1347066; cut-off not given, nearly all actives have AC50 up to about 30 µM;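 note: cells exposed to compound for 48 hours before readout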); conditions: CellTiter-Glo ATP luminescence
# [8] = JHH-DIPG-1 glioma cell viability, MIPE5.0 library, CellTiter-Glo luminescence, qHTS (AID 1347067; cut-off not given, nearly all actives have AC50 up to about 26 µM;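 note: cells exposed to compound for 48 hours before readout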); conditions: JHH-DIPG-1 glioma viability, CellTiter-Glo ATP luminescence
# [9] = SU-DIPG-XXV glioma cell viability, MIPE5.0 library, qHTS (AID 1347068; cut-off not given, nearly all actives have IC50 up to about 30 µM;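 note: cells exposed to compound for 48 hours before viability readout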)
# [10] = sensitizers of A549 cells to miR-34 induction, primary screen, imaging, A549 dox-inducible miR-34, nuclei and caspase counts (AID 1347080;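 active = compounds whose cell count with miR-34 switched on is under 0.7 times the count with it off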); conditions: A549 miR-34 inducible, Hoechst nuclei count, 48 h
# [11] = survival rescue of mitochondrial mutant cells in low glucose, primary screen, MELAS cybrids, Rieske KO mouse fibroblasts, CellTiter-Glo (AID 1508586;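 active = mean z-score across replicates of 1.96 or higher in either the MELAS or the Rieske mutant cell line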;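 note: z relative to plate mean and SD of compound and empty wells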)
# [12] = ovarian cancer cell viability with rucaparib, profiling panel, oncology-focused library, rucaparib conditional (AID 1508598); conditions: patient-derived ovarian cancer cells, CellTiter-Glo viability, 144 h, stronger effect = lower value
# [13] = modifiers of HSF1 nuclear foci, imaging, Selleck Cancer Library (AID 1347162; in the data active = plate-normalised HSF1 focus index below about 0.46); conditions: human cells, at 10 µM; SSMD: measured here: HSF1 foci SSMD mean; cell count: measured here: cell number; plate-normalised HSF1 focus index: stronger effect = lower value
# [14] = stronger effect = lower value, cell number ratio, induced over uninduced
# [15] = measured here: relative caspase fold change +Dox/-Dox
# [16] = measured here: total cells with miR-34 induction, stronger effect = lower value
# [17] = measured here: total cells without miR-34 induction
# [18] = MELAS cybrid survival, CellTiter-Glo 48 h, stronger effect = higher value
# [19] = Rieske KO mouse fibroblast survival, CellTiter-Glo 72 h
# [20] = at 0.000305 µM, OCI-C5x cells, with rucaparib 10 µM, 100% = cells with rucaparib alone
# [21] = at 0.000305 µM, OCI-C5x cells, without rucaparib
# [22] = at 0.000305 µM, OCI-P5x cells, with rucaparib 20 µM, 100% = cells with rucaparib alone
# [23] = at 0.000305 µM, OCI-P5x cells, without rucaparib
# [24] = at 0.00122 µM, OCI-C5x cells, with rucaparib 10 µM, 100% = cells with rucaparib alone
# [25] = at 0.00122 µM, OCI-C5x cells, without rucaparib
# [26] = at 0.00122 µM, OCI-P5x cells, with rucaparib 20 µM, 100% = cells with rucaparib alone
# [27] = at 0.00122 µM, OCI-P5x cells, without rucaparib
# [28] = at 0.00488 µM, OCI-C5x cells, with rucaparib 10 µM, 100% = cells with rucaparib alone
# [29] = at 0.00488 µM, OCI-C5x cells, without rucaparib
# [30] = at 0.00488 µM, OCI-P5x cells, with rucaparib 20 µM, 100% = cells with rucaparib alone
# [31] = at 0.00488 µM, OCI-P5x cells, without rucaparib
# [32] = at 0.0195 µM, OCI-C5x cells, with rucaparib 10 µM, 100% = cells with rucaparib alone
# [33] = at 0.0195 µM, OCI-C5x cells, without rucaparib
# [34] = at 0.0195 µM, OCI-P5x cells, with rucaparib 20 µM, 100% = cells with rucaparib alone
# [35] = at 0.0195 µM, OCI-P5x cells, without rucaparib
# [36] = at 0.0781 µM, OCI-C5x cells, with rucaparib 10 µM, 100% = cells with rucaparib alone
# [37] = at 0.0781 µM, OCI-C5x cells, without rucaparib
# [38] = at 0.0781 µM, OCI-P5x cells, with rucaparib 20 µM, 100% = cells with rucaparib alone
# [39] = at 0.0781 µM, OCI-P5x cells, without rucaparib
# [40] = at 0.313 µM, OCI-C5x cells, with rucaparib 10 µM, 100% = cells with rucaparib alone
# [41] = at 0.313 µM, OCI-C5x cells, without rucaparib
# [42] = at 0.313 µM, OCI-P5x cells, with rucaparib 20 µM, 100% = cells with rucaparib alone
# [43] = at 0.313 µM, OCI-P5x cells, without rucaparib
# [44] = at 1.25 µM, OCI-C5x cells, with rucaparib 10 µM, 100% = cells with rucaparib alone
# [45] = at 1.25 µM, OCI-C5x cells, without rucaparib
# [46] = at 1.25 µM, OCI-P5x cells, with rucaparib 20 µM, 100% = cells with rucaparib alone
# [47] = at 1.25 µM, OCI-P5x cells, without rucaparib
# [48] = at 5 µM, OCI-C5x cells, with rucaparib 10 µM, 100% = cells with rucaparib alone
# [49] = at 5 µM, OCI-C5x cells, without rucaparib
# [50] = at 5 µM, OCI-P5x cells, with rucaparib 20 µM, 100% = cells with rucaparib alone
# [51] = at 5 µM, OCI-P5x cells, without rucaparib
smiles,measurement,setting,value
COCCn1c2c([n+](Cc3cnccn3)c1C)C(=O)c1ccccc1C2=O,AC50,[1],0.00934 µM (active)
same,AC50,[2],0.0662 µM (active)
same,AC50,[3],0.0469 µM (active)
same,AC50,[4],0.0148 µM (active)
same,AC50,[5],0.00166 µM (active)
same,AC50,[6],0.0263 µM (active)
same,AC50,[7],0.0235 µM (active)
same,AC50,[8],0.105 µM (active)
same,IC50,[9],0.0295 µM (active)
same,fold change,[10]; [14],1.7 (inactive)
same,fold change,[10]; [15],0.996
same,cell count,[10]; [16],936
same,cell count,[10]; [17],551
same,z-score,[11]; [18],-0.74 (inactive)
same,z-score,[11]; [19],-2.86
same,viability,[12]; [20],92.6% (active)
same,viability,[12]; [21],88.5% (active)
same,viability,[12]; [22],116% (inactive)
same,viability,[12]; [23],108% (inactive)
same,viability,[12]; [24],88.5% (active)
same,viability,[12]; [25],93.8% (active)
same,viability,[12]; [26],128% (inactive)
same,viability,[12]; [27],99.4% (active)
same,viability,[12]; [28],90.5% (active)
same,viability,[12]; [29],91.8% (active)
same,viability,[12]; [30],114% (inactive)
same,viability,[12]; [31],49.6% (active)
same,viability,[12]; [32],83% (active)
same,viability,[12]; [33],14.6% (active)
same,viability,[12]; [34],61.5% (active)
same,viability,[12]; [35],8.64% (active)
same,viability,[12]; [36],11% (active)
same,viability,[12]; [37],3.7% (active)
same,viability,[12]; [38],18.6% (active)
same,viability,[12]; [39],1.55% (active)
same,viability,[12]; [40],3.83% (active)
same,viability,[12]; [41],2.36% (active)
same,viability,[12]; [42],1.82% (active)
same,viability,[12]; [43],0.757% (active)
same,viability,[12]; [44],2.25% (active)
same,viability,[12]; [45],1.76% (active)
same,viability,[12]; [46],1.09% (active)
same,viability,[12]; [47],0.567% (active)
same,viability,[12]; [48],0.969% (active)
same,viability,[12]; [49],1.42% (active)
same,viability,[12]; [50],0.522% (active)
same,viability,[12]; [51],0.371% (active)
CCS(=O)(=O)c1cccc(-c2cc(C(=O)NC3CCN(C)CC3)c(C)c3[nH]c4ncc(C)cc4c23)c1,AC50,[1],0.59 µM (active)
same,AC50,[2],2.96 µM (active)
same,AC50,[3],2.64 µM (active)
same,AC50,[4],5.26 µM (active)
same,AC50,[5],1.48 µM (active)
same,AC50,[6],0.59 µM (active)
same,AC50,[7],8.33 µM (active)
same,AC50,[8],1.48 µM (active)
same,IC50,[9],1.48 µM (active)
same,fold change,[10]; [14],1.06 (inactive)
same,fold change,[10]; [15],0.946
same,cell count,[10]; [16],1160
same,cell count,[10]; [17],1090
same,z-score,[11]; [18],2.57 (active)
same,z-score,[11]; [19],-0.249
COc1cc2c(Oc3ccc(NC(=O)C4(C(=O)Nc5ccc(F)cc5)CC4)cc3F)ccnc2cc1OCCCN1CCOCC1,AC50,[1],2.63 µM (active)
same,AC50,[2],8.33 µM (active)
same,AC50,[3],18.7 µM (active)
same,AC50,[4],6.62 µM (active)
same,AC50,[5],3.72 µM (active)
same,AC50,[6],1.32 µM (active)
same,AC50,[7],11.8 µM (active)
same,AC50,[8],5.9 µM (active)
same,IC50,[9],3.72 µM (active)
same,fold change,[10]; [14],1.06 (inactive)
same,fold change,[10]; [15],0.77
same,cell count,[10]; [16],1060
same,cell count,[10]; [17],992
same,z-score,[11]; [18],2.58 (active)
same,z-score,[11]; [19],0.0525
C=C1C(=O)O[C@@H]2[C@H]3O[C@]3(C)CC/C=C(\C)CC[C@@H]12,AC50,[1],9.34 µM (active)
same,AC50,[2],16.6 µM (active)
same,AC50,[3],14.8 µM (active)
same,AC50,[4],7.43 µM (active)
same,AC50,[5],4.68 µM (active)
same,AC50,[6],7.42 µM (active)
same,AC50,[7],3.72 µM (active)
same,AC50,[8],6.61 µM (active)
same,IC50,[9],16.6 µM (active)
same,fold change,[10]; [14],0.927 (inactive) and 0.781 (inactive)
same,fold change,[10]; [15],1.09 and 1.49
same,cell count,[10]; [16],4920 and 316
same,cell count,[10]; [17],5310 and 404
same,z-score,[11]; [18],2.28 (active)
same,z-score,[11]; [19],-0.174
C=CC(=O)Nc1cccc(Oc2nc(Nc3ccc(N4CCN(C)CC4)cc3OC)ncc2Cl)c1,AC50,[1],3.32 µM (active)
same,outcome,[2],inactive
same,AC50,[3],20.9 µM (active)
same,AC50,[4],14.8 µM (active)
same,AC50,[5],6.61 µM (active)
same,AC50,[6],4.17 µM (active)
same,AC50,[7],16.6 µM (active)
same,AC50,[8],8.33 µM (active)
same,IC50,[9],2.63 µM (active)
same,fold change,[10]; [14],0.841 (inactive)
same,fold change,[10]; [15],0.924
same,cell count,[10]; [16],4420
same,cell count,[10]; [17],5250
same,SSMD,[13],-3.65
same,cell count,[13],5190
same,plate-normalised HSF1 focus index,[13],0.843 (inactive)
same,z-score,[11]; [18],-0.337 (inactive)
same,z-score,[11]; [19],0.584
same,viability,[12]; [20],115% (inactive)
same,viability,[12]; [21],104% (inactive)
same,viability,[12]; [22],114% (inactive)
same,viability,[12]; [23],112% (inactive)
same,viability,[12]; [24],117% (inactive)
same,viability,[12]; [25],120% (inactive)
same,viability,[12]; [26],108% (inactive)
same,viability,[12]; [27],114% (inactive)
same,viability,[12]; [28],107% (inactive)
same,viability,[12]; [29],118% (inactive)
same,viability,[12]; [30],119% (inactive)
same,viability,[12]; [31],118% (inactive)
same,viability,[12]; [32],115% (inactive)
same,viability,[12]; [33],112% (inactive)
same,viability,[12]; [34],108% (inactive)
same,viability,[12]; [35],118% (inactive)
same,viability,[12]; [36],119% (inactive)
same,viability,[12]; [37],116% (inactive)
same,viability,[12]; [38],115% (inactive)
same,viability,[12]; [39],115% (inactive)
same,viability,[12]; [40],115% (inactive)
same,viability,[12]; [41],120% (inactive)
same,viability,[12]; [42],119% (inactive)
same,viability,[12]; [43],118% (inactive)
same,viability,[12]; [44],106% (inactive)
same,viability,[12]; [45],45.1% (active)
same,viability,[12]; [46],108% (inactive)
same,viability,[12]; [47],94.6% (active)
same,viability,[12]; [48],91.6% (active)
same,viability,[12]; [49],115% (inactive)
same,viability,[12]; [50],104% (inactive)
same,viability,[12]; [51],67.9% (active)
Clc1ccc(C(c2ccc(Cl)cc2)n2cc[n+](CC(OCc3ccc(Cl)cc3Cl)c3ccc(Cl)cc3Cl)c2)cc1 (stereo unspecified),AC50,[1],2.95 µM (active)
same,AC50,[2],23.5 µM (active)
same,AC50,[3],16.6 µM (active)
same,AC50,[4],9.35 µM (active)
same,AC50,[5],2.63 µM (active)
same,AC50,[6],2.35 µM (active)
same,AC50,[7],13.2 µM (active)
same,AC50,[8],2.63 µM (active)
same,IC50,[9],3.72 µM (active)
